Rows were chosen to be rich in hits. Some 14% of all compounds tested hit in one or more screens of this group.
Pf growth 48h – Primary qHTS for delayed death inhibitors of the malarial parasite plastid, 48 hour incubation; P. falciparum luciferase growth in erythrocytes, 48 h; AID 504832, 2011; Potency, µM (top dose mostly 28.7 µM), without a hit: at the top dose activity change, negative = inhibition, hits mostly inhibitors; hit rate 5.9% among 310,000; note: potency is the fitted concentration of half-maximal effect
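Erythrocytes infected with P. falciparum carrying an integrated firefly luciferase reporter (2% hematocrit, 0.1% parasitemia final) were exposed to compounds in RPMI 1640 with 0.5% Albumax at 37 C, 5% CO2. Growth inhibition was scored as reduced luminescence.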
HCMV antiviral – qHTS Assay for inhibitors of the human cytomegalovirus (HCMV); hit rate 4.5% among 410,000; activity change, negative = inhibition, % at 57.5 µM; HFF cells, HCMV-luciferase reporter, 72 h; stronger effect = lower value; in the data active = activity change below about -60%; inconclusive = no clear call, values can overlap the other calls; inactive = above about -39%
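Inhibition of viral replication was scored as loss of reporter luminescence in HFFs infected with HCMV-luciferase (MOI 1 PFU/cell) for 72 h; compounds tested at 2 doses, normalized to buffer and Salinomycin controls.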
HCV inhibitor – qHTS Assay for Inhibitors of Hepatitis C Virus (HCV). Potency, µM (doses to about 41.8 µM), for the others: top-dose activity change, negative = inhibition, usual class: inhibitors. hit rate 3.4% among 340,000. Huh7.5.1 HCVcc-Cre infection, luciferase reporter, 44 h; note: potency is the fitted concentration of half-maximal effect
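Antiviral activity was scored by luciferase reporter output from cells infected with HCVcc-Cre (~0.5 moi) in presence of compound, 44 h infection period, cells seeded 1,000/well 4 h prior.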
Pf growth 96h – Primary qHTS for delayed death inhibitors of the malarial parasite plastid, 96 hour incubation; P. falciparum luciferase reporter growth, 96 h; Potency, µM (series often up to 28.7 µM), without a hit: at the top dose activity change, negative = inhibition, hits mostly inhibitors; hit rate 6.9% among 320,000; AID 504834, 2011; note: potency is the fitted concentration of half-maximal effect
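Compounds incubated with erythrocytes infected by luciferase-expressing P. falciparum (2% hematocrit, 0.05% parasitemia final) for 96 hours, 37 C in 5% CO2. Growth inhibition scored as decreased luciferase luminescence.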
MARV entry inh – qHTS for inhibitors of binding or entry into cells for Marburg Virus; Marburg virus pseudotyped entry inhibition, cell reporter; Potency, µM (series often up to 37.8 µM), inactives show top-dose activity change, negative = inhibition, hits mostly inhibitors; hit rate 1.8% among 300,000; calls by dose curve; tested in HEK293 cells; note: potency is the fitted concentration of half-maximal effect
Lassa entry inh – qHTS for Inhibitors of binding or entry into cells for Lassa Virus; hit rate 1.2% among 300,000; AID 540256, 2011; Potency, µM (doses to about 37.9 µM), for the others: top-dose activity change, negative = inhibition, actives largely listed as inhibitors; Lassa virus pseudotype entry inhibition, cell reporter; calls by dose curve; tested in HEK293 cells; note: potency is the fitted concentration of half-maximal effect; nearly all actives have a fitted effect of over 50% in size
* = called active by the depositor; i = inactive; ? = inconclusive; / = no result given; [ ] = remark or other dose. Unless noted, calls come from the whole dose curve; as a rule, active = well fitted inhibition curve with a large enough effect; inconclusive = small, poorly fitted or top-dose-only effect, or another doubt; inactive = no such curve, though single readings can be large or run the other way. % is set by controls: 0 for no effect and ±100 for the full control effect.

SMILES	Pf growth 48h	HCMV antiviral	HCV inhibitor	Pf growth 96h	MARV entry inh	Lassa entry inh
COCc1cc([C@@H]2C[C@H]3CN(c4ccccc4)C(=O)[C@]34CCCN24)ccc1OC	10µM*	-94*	8%	?	/	/
COc1ccc(CNC(=O)[C@H](Cc2ccccc2)NC(=O)CC[C@H]2O[C@@H](n3ccc(=O)[nH]c3=O)[C@H](O)[C@@H]2O)cc1	/	-17	/	/	/	/
Cc1nc(/C(N)=N/OC(=O)c2c(-c3ccccc3Cl)noc2C)cs1	?	-39	-13%	10µM*	7.9µM*	-25%
CC(=O)OC[C@H]1O[C@@H](n2ncc(=O)[nH]c2=O)[C@H](OC(C)=O)[C@@H]1OC(C)=O	-2%	/	28%	-4%	?	0.73µM*
CCOc1cc(CNc2ccccc2)cc(Br)c1OCC(=O)NC(C)(C)C	?	-97*	13µM*	9.3µM*	?	?
N#C/C(=C\c1ccc(-c2ccc(C(=O)O)cc2)o1)C(=O)Nc1ccc(F)cc1	-17%	33	16%	9.3µM*	/	/
Cc1cccc(N(C(=O)c2ccc(CN3CCOCC3)o2)C(C(=O)NC(C)(C)C)c2ccc(F)cc2)c1 (centres undefined)	8.3µM*	-7	-9%	?	?	?
CC1=C(C(=O)N(C)C)CC(CC(=O)NCCCCc2ccccc2)C(=O)N1CCCN1CCCC1=O (centres undefined)	/	-37	/	/	/	/
CCC[C@H]1CC(=O)C=C(c2ccc(OC)cc2)ON1C(=O)OC(C)(C)C	/	-22	-8%	/	/	/
Cn1c(C(=O)N2CCCC(C(=O)NCCc3ccccc3)C2)cc2sccc21 (centres undefined)	?	-97*	?	212%	?	?
COc1ccc(C(=O)Nc2ccc(Cn3ccnc3)cc2)cc1OC	34%	147	?	10µM*	0%[46.1 µM]	16%[46.1 µM]
CN(C)c1ccc(Nc2ncnc3ccc(Br)cc23)cc1	29%	-76*	-17%	0%	/	/
O=C(O)c1nc(-c2ccccc2)n(-c2ccccc2)n1	-8%	-10	5%	41%	?	8%
Cc1ccc2c(CC(=O)OCc3nc(N)nc(Nc4ccccc4C)n3)coc2c1	9%	-28	-20%	37%	15µM*	-3%
COc1ccc(NC(=O)CNC(=O)Cn2ccc3ccccc3c2=O)cc1OC	/	4	/	/	?	9%[46.1 µM]
CC1=C(C(=O)N2CCCCCC2)CC(CC(=O)NCCCN(C)C)C(=O)N1Cc1ccccc1 (centres undefined)	/	-20	/	/	/	/
COc1cccc(CNC(=O)c2ccc(CS(=O)c3ccccc3)o2)c1 (centres undefined)	18%	?	8%	?	/	-4%[46.1 µM]
COC(=O)[C@]12CCCCC=C1N(Cc1ccc3c(c1)OCO3)C(=O)[C@H](CC(=O)N1CCC(c3ccccc3)CC1)C2	/	23	/	/	/	/
O=C(CN1CCCCC1)NC(=O)NC1CCCCC1	65%	-18	6%	37%	/	/
O=C1CSC(c2ccccc2)N1CC(O)c1ccc([N+](=O)[O-])cc1 (centres undefined)	-10%	-29	4%	i	-12%[46.1 µM]	-13%
COc1ccc2oc(=O)c(C(=O)NCc3ccc(C)cc3)cc2c1	6%	-100*	9%	-6%	/	/
Cc1ccccc1CC(=O)NCCN1CCOCC1	7%	20	14%	?	/	/
O=C(Cn1cc(C(=O)c2ccccc2)c2ccccc21)Nc1ccc(Br)cc1	/	-35	/	/	?	-20%[46.1 µM]
CC12CC[C@H]3[C@@H](CCC4(O)C[C@H](O)CCC34/C=N/NC(=O)c3ccccc3Cl)C1(O)CCC2C1=CC(=O)OC1 (some centres undefined)	-11%	-32	8%	-22%	/	/
CCOC(=O)c1c(CN2CCN(C)CC2)oc2ccc(O)cc12	-28%	3	8%	?	-2%	22%
SMILES	Pf growth 48h	HCMV antiviral	HCV inhibitor	Pf growth 96h	MARV entry inh	Lassa entry inh
O=C(C1CCCN(S(=O)(=O)c2ccc(Br)s2)C1)N1CCN(c2ccc(F)cc2)CC1 (centres undefined)	/	?	/	/	?	-22%[46.1 µM]
COc1ccc(C)c2sc(NC(=O)CCS(=O)(=O)c3ccccc3)nc12	-21%	-89*	?	5.2µM*	?	?
O=C(NCc1cccnc1)/C(=C\c1ccc(-c2ccc(Cl)c(Cl)c2)o1)S(=O)(=O)c1ccccc1	?	-102*	11µM*	?	?	?
CN(CC(=O)Nc1ccc(S(=O)(=O)N2CCCC2)cc1)CC(=O)Nc1ccc(F)c(F)c1F	10µM*	34	?	?	-18%[46.1 µM]	-26%
CC(=O)Nc1ccc(N2C(=O)c3cccc(NC(C)=O)c3C2=O)cc1	6%	-12	17%	5%	0%[46.1 µM]	-3%
CCOc1ccccc1NC(=O)c1cc(-c2ccncc2)nc2c(Cl)cccc12	5.2µM*	-27	?	-1%	?	?
CCOC(=O)Cn1c(S(=O)(=O)Cc2cccc(F)c2)nc(-c2ccccc2)c1-c1ccccc1	8.3µM*	?	?	5.9µM*	2.6µM*	7.3µM*
CN1C(C(=O)NCc2ccc(OC(F)(F)F)cc2)CC2Cn3c(nc4ccccc43)C21 (centres undefined)	-29%	4	?	-7%	/	/
CC(C)CCN(C(=O)Nc1ccc(Cl)cc1)C1CCN(C(C)C)CC1	13µM*	-15	?	?	?	?
CCCCOc1ccccc1C1C(C(=O)OC)=C(C)N(C)C(C)=C1C(=O)OC	13µM*	-27	-24%	24%	?	?
COc1cc(C(=O)NC(=S)N(CCc2ccccc2)CCc2ccccc2)cc(OC)c1OC	10µM*	-34	?	12µM*	3.2µM*	?
CCOc1ccc(N2C(=O)CC(NCCNc3ccc([N+](=O)[O-])cn3)C2=O)cc1 (centres undefined)	3%	54	4%	0.83µM*	?	?
Cc1nc(N2CCN(Cc3ccccc3)CC2)[nH]c(=O)c1C	19%	96	3%	2.6µM*	4%	-17%
CCOC(=O)C1=CCN(S(=O)(=O)c2ccc(Cl)cc2)C1c1cccc(Cl)c1 (centres undefined)	/	-31	/	/	/	/
COc1ccccc1CC(=O)Nc1ccc(-c2noc(COc3cccc(C)c3C)n2)cc1	/	15	?	15µM*	-2%	/
CNCCCCOc1ccccc1Cc1ccccc1	13µM*	/	/	17µM*	/	/
C[C@@H]1CC[C@H]2C(=O)O[C@@H](Cc3ccccc3)CN2[C@H]1c1ccc(Br)cc1	/	/	/	/	7%[14.2 µM]	/
CC1Cn2c(nnc2-c2ccccc2O)S1 (centres undefined)	/	0	5%	-6%	0%	/
CCOc1ccc(CC2S/C(=N/N=C/c3ccco3)NC2=O)cc1 (centres undefined)	-19%	-14	21%	65%	-16%[46.1 µM]	?
N=c1c(C(=O)NCc2ccc(F)cc2)cc2c(=O)n3ccccc3nc2n1Cc1cccnc1	/	5	?	5.9µM*	-3%	1%
